Laboratory results as given in PubChem BioAssay.
Activity calls are given as the source filed them.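 Rule for the calls, unless noted: active = inhibition at or above 50% at 10 µM; inactive = inhibition below 50%.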

Assays:
[1] = inhibitors of TNFa-induced NFkB p65 translocation, primary screen, imaging, HUVEC, MLSMR starter and 10KST1 sets (AID 438;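 active = inhibition above 20% together with a positive visual image hit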;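 note: compound added about 3h40 before a 20 min TNFalpha stimulation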;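 for inhibition: signal is the nuclear over cytoplasmic p65 intensity ratio per well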); details: HUVEC TNFa-induced p65 nuclear translocation; cell count: measured here: nuclei count (cytotoxicity indicator), at 2.08 µM; inhibition: at 2 µM, stronger effect = higher value, 0% TNFa-plus-vehicle, 100% no-TNFa wells
[2] = reduction of polyQ htt aggregates in cells – imaging, exon1htt(103Q)mCFP cells, high-content imaging, primary screen (AID 483;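 active = visual image review flags a hit and inhibition of aggregation exceeds 20%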;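 note: compound exposure lasted 3 days before fixation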;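 for nuclei count: percent of the per-plate median nuclei count of sample wells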); details: exon1htt(103Q)mCFP cell line, aggregate imaging, at 2 µM; inhibition of aggregation: stronger effect = higher value; nuclei count: measured here: cell count, toxicity
[3] = endothelial E-selectin expression blockers – imaging, HUVEC, immunofluorescence, MLSMR starter and 10KST1 sets, primary screen (AID 487;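 active = visually confirmed hit in the image check and inhibition above 20%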;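 for inhibition: signal is fraction of cell area covered by stained E-selectin grains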;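 for nuclei count: 100% = median nuclei count of all wells on the same plate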); details: HUVEC TNFalpha-induced E-selectin immunofluorescence imaging, at 2 µM; inhibition: stronger effect = higher value; nuclei count: measured here: cell number, toxicity
[4] = molecular target: Voltage-gated potassium channel subunit beta-2 (Rattus norvegicus) (UniProt P62483); assay: inhibitors of rat Kvbeta2 reductase activity – biochemical, NADPH fluorescence, primary screen (AID 622;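 active = fluorescence slope higher than the sample average by over 3 SD, cut at about -0.22 in these data, passing the limit was not always enough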;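 note: slope of raw intensity against log time taken from 70 to 1610 s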); details: recombinant KvBeta, 4-cyanobenzaldehyde reduction, at 10 µM, stronger effect = higher value
[5] = molecular target: Voltage-gated potassium channel subunit beta-2 (Rattus norvegicus) (UniProt P62483); assay: enhancers of rat Kvbeta2 NADPH turnover – biochemical, NADPH fluorescence, primary screen (AID 623;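 active = NADPH fluorescence slope more negative than the mean of all samples by about 3 SD, 99.7% confidence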;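 note: fluorescence intensity change per second fitted from 20 to 320 s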); details: Recombinant KvBeta, NADPH fluorescence decrease slope, 10 min; at 10 µM; stronger effect = lower value
[6] = molecular target: Alpha-2C adrenergic receptor (Homo sapiens) (UniProt P18825); assay: compounds altering alpha2C-coupled GIRK flux – cell-based, HEK293 alpha2C/GIRK1/2, thallium flux, primary screen (AID 624;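 active = fluorescence slope after compound addition differing from the mean of all screened samples at 99.7% confidence, in either direction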;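 note: slope of fluorescence ratio to pre-addition baseline per second over 15 to 24 s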); details: thallium flux BTC fluorescence, at 10 µM, actives lie on both sides
[7] = blockers of RIG-like receptor reporter activation – cell-based, Sendai virus stimulus, luciferase, 10K MLSCN set, TLR/RLR signaling modifier project, primary screen (AID 602276); details: HEK293 RL24 IRF3 luciferase reporter, at 10 µM, stronger effect = higher value;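 note: firefly luciferase from ISG56 promoter only with Renilla not read in this screen; 0% = Sendai virus plus DMSO and 100% = medium plus DMSO without virus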
[8] = TLR3 IRF3 reporter activation blockers – cell-based, poly I:C stimulus, luciferase, 10K MLSCN set, primary screen (AID 602277;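 active = inhibition of the reporter signal at or above 50%; inactive = inhibition below 50%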); details: HEK293-TLR3 RL24 IRF3 luciferase reporter, at 10 µM, stronger effect = higher value

Chain of Alpha-2C adrenergic receptor (Homo sapiens) (P18825 whole entry, looked up): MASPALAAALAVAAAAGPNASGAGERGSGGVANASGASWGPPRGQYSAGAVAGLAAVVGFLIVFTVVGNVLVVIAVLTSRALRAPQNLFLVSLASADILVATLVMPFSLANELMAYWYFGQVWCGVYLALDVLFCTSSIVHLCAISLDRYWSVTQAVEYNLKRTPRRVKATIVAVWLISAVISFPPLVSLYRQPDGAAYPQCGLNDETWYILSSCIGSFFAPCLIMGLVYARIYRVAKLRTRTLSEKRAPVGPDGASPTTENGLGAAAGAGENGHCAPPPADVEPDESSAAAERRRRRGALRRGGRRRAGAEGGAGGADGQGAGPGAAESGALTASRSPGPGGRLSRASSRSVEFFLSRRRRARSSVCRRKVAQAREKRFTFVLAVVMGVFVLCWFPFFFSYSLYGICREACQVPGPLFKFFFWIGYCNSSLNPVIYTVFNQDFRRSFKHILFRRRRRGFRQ
Chain of Voltage-gated potassium channel subunit beta-2 (Rattus norvegicus) (P62483 whole entry, looked up): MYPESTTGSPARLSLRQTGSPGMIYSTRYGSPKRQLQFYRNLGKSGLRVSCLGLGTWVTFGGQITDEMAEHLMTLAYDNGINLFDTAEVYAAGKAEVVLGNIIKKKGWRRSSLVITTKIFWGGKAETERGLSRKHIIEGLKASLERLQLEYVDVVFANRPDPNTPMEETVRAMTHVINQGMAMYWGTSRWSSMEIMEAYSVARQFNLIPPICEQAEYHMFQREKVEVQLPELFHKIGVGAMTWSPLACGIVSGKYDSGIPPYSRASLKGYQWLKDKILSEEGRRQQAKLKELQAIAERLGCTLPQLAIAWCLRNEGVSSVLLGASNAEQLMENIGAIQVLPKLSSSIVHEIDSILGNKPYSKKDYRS

SMILES	cell count [1]	inhibition [1]	inhibition of aggregation [2]	nuclei count [2]	inhibition [3]	nuclei count [3]	fluorescence slope [4]	NADPH fluorescence slope [5]	slope [6]	inhibition [7]	inhibition [8]
CC(NC(=O)c1cn(C)c2ccc(S(=O)(=O)N3CCCC3)cc2c1=O)c1ccc2c(c1)OCCO2 (stereo not given)	766	0% (inactive)	5.6% (inactive)	98.3%	3.8% (inactive)	103%	-0.483 (inactive)	-0.000101 (inactive)	0.00703 (inactive)	-4.57% (inactive)	17% (inactive)
C/C(=C\c1ccco1)C1C(C#N)=C(N)OC2=C1C(=O)CC(C)(C)C2 (stereo not given)	595	-9.1% (inactive)	11.6% (inactive)	96.3%	-87.8% (inactive)	106%	-0.303 (inactive)	-6.3e-05 (inactive)	0.00426 (inactive)	15.4% (inactive)	18.7% (inactive)
O=S1(=O)C=C(Sc2nc3ccccc3s2)c2ccccc21	581	-2.6% (inactive)	-17.5% (inactive)	67.1%	121% (active)	72.2%	-0.474 (inactive)	5.2e-06 (inactive)	0.00662 (inactive)	16.3% (inactive)	84.8% (active)
CCCOC(=O)c1[nH]c2c(c1C)C(=O)CC(c1ccc(OC)c(OC)c1)C2 (stereo not given)	235	-2.8% (inactive)	2.4% (inactive)	101%	17.6% (inactive)	47.3%	-0.408 (inactive)	8.6e-06 (inactive)	0.00378 (inactive)	-11.5% (inactive)	-41.9% (inactive)
CC1(C)CNC(=O)CC(C)(C)N1O	379	4% (inactive)	7.9% (inactive)	89.4%	-66.8% (inactive)	110%	-0.497 (inactive)	-6.2e-06 (inactive)	0.00315 (inactive)	-4.83% (inactive)	19.7% (inactive)
Cc1ccc(-n2c3c(cc(C(=O)NCCCN4CCOCC4)c2=O)C(=O)CC(C)(C)C3)cc1	349	-0.6% (inactive)	-1.3% (inactive)	57%	-65.9% (inactive)	117%	-0.58 (inactive)	9.1e-06 (inactive)	0.00654 (inactive)	-1.07% (inactive)	36.9% (inactive)
CCOC(=O)C(NC(=O)OC(C)C)(Nc1nccs1)C(F)(F)F (stereo not given)	636	10.6% (inactive)	-13.3% (inactive)	98.7%	22.7% (inactive)	108%	-0.608 (inactive)	-5.2e-07 (inactive)	0.00583 (inactive)	8.51% (inactive)	27.8% (inactive)
Cc1ccc(-c2nnc3c4ccccc4c(C)nn23)cc1NC(=O)c1ccco1	641	-11% (inactive)	17.5% (inactive)	102%	-106% (inactive)	115%	-0.602 (inactive)	2.3e-05 (inactive)	0.00729 (inactive)	-0.847% (inactive)	-4.54% (inactive)
COc1ccc(C2CC(c3ccccc3)Nc3nc(NC(=O)c4cccs4)nn32)cc1 (stereo not given)	413	1.4% (inactive)	-6.8% (inactive)	102%	-156% (inactive)	112%	-0.372 (inactive)	-7.5e-05 (inactive)	0.00554 (inactive)	18.4% (inactive)	25.3% (inactive)
Cc1cccc2c1nc(-c1ccccc1)n1cnnc21	345	-10.7% (inactive)	-2.7% (inactive)	73%	-58% (inactive)	114%	-0.452 (inactive)	-2.6e-08 (inactive)	0.00423 (inactive)	-15.9% (inactive)	-12.4% (inactive)
COc1cccc(-c2nc(CS(=O)(=O)CC(=O)N3CCN(c4ccccn4)CC3)c(C)o2)c1	752	-4.4% (inactive)	2.6% (inactive)	115%	-72.1% (inactive)	114%	-0.506 (inactive)	-1.1e-05 (inactive)	0.00682 (inactive)	6.91% (inactive)	-1.07% (inactive)
O=C(OC1CCOC1=O)c1ccc(S(=O)(=O)N2CCCCCC2)cc1 (stereo not given)	466	1.1% (inactive)	-2.3% (inactive)	92.8%	-116% (inactive)	97.1%	-0.329 (inactive)	7.8e-06 (inactive)	0.00585 (inactive)	5.47% (inactive)	14.9% (inactive)
CCOC(=O)c1ccc(NC(=O)CSC2=NC(=O)C(CC)C(=O)N2)cc1 (stereo not given)	534	-20.1% (inactive)	-43.6% (inactive)	83.8%	-104% (inactive)	102%	-0.569 (inactive)	2.6e-05 (inactive)	0.00682 (inactive)	-3.93% (inactive)	-17% (inactive)
CCOc1ccc(-c2cc(CCCC(=O)N3CCN(c4ccc(OC)cc4)CC3)no2)cc1	513	0.7% (inactive)	23.7% (inactive)	61%	-0.1% (inactive)	86%	-0.614 (inactive)	2.2e-05 (inactive)	0.00539 (inactive)	11% (inactive)	24.1% (inactive)
COc1ccc(Cl)cc1Nc1nc(NCCO)nc(N2CCCC2)n1	390	-4.3% (inactive)	5.8% (inactive)	95.9%	-6% (inactive)	112%	-0.595 (inactive)	-2.1e-05 (inactive)	0.00689 (inactive)	11.5% (inactive)	16.2% (inactive)
CC(NC(=O)COc1ccccc1)C(=O)NC1=NCCS1 (stereo not given)	356	2% (inactive)	8.1% (inactive)	104%	-85.5% (inactive)	128%	-0.35 (inactive)	-2.2e-05 (inactive)	0.00548 (inactive)	14.4% (inactive)	20.3% (inactive)
Cc1c(-n2c(CN3C(=O)c4ccccc4C3=O)nc3ccccc3c2=O)c(=O)n(-c2ccccc2)n1C	407	-8.4% (inactive)	-10.1% (inactive)	115%	77.1% (inactive)	95.8%	-0.619 (inactive)	1.1e-05 (inactive)	0.00583 (inactive)	5.03% (inactive)	24.9% (inactive)
CC(C)CC(=O)Nc1ccccc1-c1nnn(CC(=O)N2CCOCC2)n1	739	-6.7% (inactive)	1.9% (inactive)	112%	25.9% (inactive)	106%	-0.497 (inactive)	-6.6e-05 (inactive)	0.00487 (inactive)	7.19% (inactive)	13.9% (inactive)
Cc1ccc(S(=O)(=O)Cn2nnnc2C(C(C)C)N2CCN(C(=O)c3ccco3)CC2)cc1 (stereo not given)	400	-0.4% (inactive)	2.5% (inactive)	100%	6.9% (inactive)	101%	-0.405 (inactive)	-4.2e-05 (inactive)	0.00633 (inactive)	11.4% (inactive)	15.4% (inactive)
CC1=C(n2nnc3ccccc32)C(c2ccccc2)C(C#N)=C(N)O1 (stereo not given)	424	1.5% (inactive)	13.7% (inactive)	90.7%	27.5% (inactive)	113%	-0.364 (inactive)	-0.00012 (inactive)	0.00512 (inactive)	17.5% (inactive)	32% (inactive)
COc1ccc(NC(=O)CN2CCCCC2)cc1	494	-1.5% (inactive)	5.5% (inactive)	110%	-23.4% (inactive)	121%	-0.414 (inactive)	-2.7e-05 (inactive)	0.00355 (inactive)	3.07% (inactive)	11.2% (inactive)
CCOc1ccc(CNC(=O)C2CCCN(S(C)(=O)=O)C2)cc1OC (stereo not given)	664	-7.1% (inactive)	11.9% (inactive)	84%	-95.3% (inactive)	136%	-0.356 (inactive)	-1.3e-05 (inactive)	0.00564 (inactive)	9.09% (inactive)	12% (inactive)
Cc1cc(NC(=O)COc2cccc(Oc3ccccc3)c2)no1	327	-0.9% (inactive)	-11.4% (inactive)	80.8%	-61% (inactive)	106%	-0.375 (inactive)	-7.6e-05 (inactive)	0.0048 (inactive)	10.8% (inactive)	30.5% (inactive)
CC(=O)c1ccc(OCC(O)CN2CCN(CCO)CC2)cc1 (stereo not given)	605	-6.1% (inactive)	-14.2% (inactive)	104%	-19.7% (inactive)	113%	-0.549 (inactive)	-2.9e-05 (inactive)	0.00738 (inactive)	13.3% (inactive)	40.3% (inactive)
COc1ccc(N2CCN(C(c3cccs3)c3nnnn3C3CCCC3)CC2)cc1 (stereo not given)	219	12.7% (inactive)	1.6% (inactive)	104%	-10.3% (inactive)	88.2%	-0.614 (inactive)	-1.5e-08 (inactive)	0.00587 (inactive)	1.77% (inactive)	11.1% (inactive)
